Neddyl block: cullin neddylation inhibition; TR-FRET cullin neddylation, biochemical; calls only at 25 µM; hit rate 0.58% among 360,000; in the data active = inhibition above about 36%
Target sequence (P61081 whole entry, looked up): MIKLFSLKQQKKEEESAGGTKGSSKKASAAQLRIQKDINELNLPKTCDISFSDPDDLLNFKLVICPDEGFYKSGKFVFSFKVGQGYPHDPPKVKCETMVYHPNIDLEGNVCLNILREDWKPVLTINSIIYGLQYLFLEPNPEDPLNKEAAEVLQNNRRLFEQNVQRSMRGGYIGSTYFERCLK
Target sequence (Q13564 whole entry, looked up): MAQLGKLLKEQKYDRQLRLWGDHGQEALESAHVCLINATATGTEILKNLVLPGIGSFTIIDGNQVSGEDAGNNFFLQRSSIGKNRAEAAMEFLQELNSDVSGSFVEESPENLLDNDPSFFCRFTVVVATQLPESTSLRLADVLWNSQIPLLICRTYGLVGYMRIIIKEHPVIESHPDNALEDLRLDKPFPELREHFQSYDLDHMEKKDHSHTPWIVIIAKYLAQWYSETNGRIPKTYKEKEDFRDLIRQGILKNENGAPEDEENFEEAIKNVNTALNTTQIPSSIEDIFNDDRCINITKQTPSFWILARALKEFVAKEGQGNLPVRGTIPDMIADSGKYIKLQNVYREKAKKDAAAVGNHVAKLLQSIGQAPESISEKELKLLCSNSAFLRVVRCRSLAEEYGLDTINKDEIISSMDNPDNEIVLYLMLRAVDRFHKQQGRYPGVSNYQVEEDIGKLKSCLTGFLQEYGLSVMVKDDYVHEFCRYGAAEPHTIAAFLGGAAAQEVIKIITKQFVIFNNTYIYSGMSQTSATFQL
LEDGF integ inh: blocks HIV-1 LEDGF/p75-dependent DNA integration | TR-FRET IN-LEDGF/p75 DNA integration, Eu/Cy5 | inhibition, % at 3.7 µM | hit rate 0.64% among 370,000;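 active = inhibition above the screen-wide mean plus 3 SD, cut at about 13% in these data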;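 also: signal is the Cy5 over europium emission ratio at 671 and 618 nm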
Rin1 Abl inh: inhibitors of human Rin1-Abl protein interaction | P00519+Q13671 | TR-FRET Rin1/Abl binding, biochemical | inhibition, % at 7.35 µM | hit rate 0.4% among 360,000; in the data active = inhibition above about 5%, passing the limit was not always enough
UHRF1 MBD2 ctr: UHRF1 methyl-DNA binding inhibition | AID 687016 | inhibition, % at 4.4 µM | Q96T88 | UHRF1 binding to methylated oligo, TR-FRET | hit rate 0.75% among 370,000; in the data active = inhibition above about 21%;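 also: UHRF1 SRA domain binding a hemimethylated CpG hairpin DNA probe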
KLK7 zymogen act: proKLK7 (human) activation, primary screen | P49862 | purified proKLK7, EDANS-DABCYL substrate fluorescence; 100% is mature enzyme control, 0% vehicle | activation, % at 7 µM | hit rate 0.9% among 370,000 | AID 652039;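 active = activation above the mean of all tested compounds plus 3 SD, computed per campaign excluding outliers beyond control limits, cut at about 13% in these data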
MBD2 inh: inhibitors of human MBD2 binding to methylated oligonucleotide | inhibition, % at 4.4 µM | Q9UBB5 | hit rate 0.31% among 370,000 | TR-FRET; in the data active = inhibition above about 13%
UHRF1 ctr MBD2: UHRF1 methyl-oligo binding inhibition as MBD2 counter-screen; shares compounds with MBD2 inh; hit rate 25% among 1,000; inhibition, % at 4.4 µM; AID 720530; UHRF1 binding to methylated oligonucleotide, TR-FRET; in the data active = inhibition above about 21%;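 also: UHRF1 SRA domain binding a labeled hemimethylated CpG hairpin DNA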
MBD2 DBD conf: MBD2-DBD methyl-DNA binding inhibition, TR-FRET confirmation | shares compounds with MBD2 inh | TR-FRET MBD2-DBD binding to methylated oligonucleotide | inhibition, % at 4.4 µM | hit rate 26% among 1,000 | AID 720531
IN multimer up: activates HIV-1 integrase multimerization in LEDGF counter-screen; shares compounds with LEDGF integ inh; TR-FRET HIV-1 integrase multimerization, biochemical; activation, % at 7.7 µM; hit rate 17% among 2,000; AID 1053131; in the data active = activation above about 8.9%
TR-FRET interf: optically interferes with TR-FRET readout in LEDGF counter-screen | shares compounds with LEDGF integ inh | TR-FRET optical interference counterscreen, HIV-1 IN multimerization | inhibition, % at 7.7 µM | 2,000 tested, under 10 active;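 active = inhibition above the mean over all tested compounds plus 3 SD, which no compound reached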
LEDGF integ conf: confirmation of HIV-1 LEDGF/p75-dependent integration inhibitors; hit rate 36% among 2,000; shares compounds with LEDGF integ inh; TR-FRET LEDGF/p75-dependent HIV-1 integration, biochemical; inhibition, % at 3.7 µM
Numbers stand for hits; n = inactive; x = no result shown. Most compounds without a hit are left out; they make up all but 3.1% or so of the library. Rule as the data show it, unless noted: active = inhibition above about 14%; inactive = the rest.

SMILES	Neddyl block	LEDGF integ inh	Rin1 Abl inh	UHRF1 MBD2 ctr	KLK7 zymogen act	MBD2 inh	UHRF1 ctr MBD2	MBD2 DBD conf	IN multimer up	TR-FRET interf	LEDGF integ conf
COc1cc(C(c2c(C)[nH]n(-c3ccccc3)c2=O)c2c(C)[nH]n(-c3ccccc3)c2=O)cc(OC)c1OC	n	43	9.7	n	n	14	n	n	n	n	n
O=C1NC(=S)N(c2ccccc2)C(=O)/C1=C/c1ccco1	n	54	n	91	n	58	100	89	14	n	73
O=C(COc1ccccc1)NCCc1cnc[nH]1	n	n	n	n	n	n	x	x	x	x	x
O=C1NC(=O)N(CCc2ccc(F)cc2)C(=O)/C1=C/c1ccco1	n	80	n	97	n	74	23	16	n	n	16
CCN(CC)c1ccc(N=Cc2c(O)n(-c3ccccc3)c(=O)[nH]c2=O)cc1	n	n	n	n	n	n	x	x	x	x	x
Cc1cc(/C=C2\C(=O)NC(=O)N(c3cccc(F)c3)C2=O)c(C)n1-c1cc(C(=O)O)cc(C(=O)O)c1	n	39	n	33	n	n	x	x	n	n	24
CCN(CC)c1ccc(N=Cc2c(O)n(-c3ccccc3C)c(=O)[nH]c2=O)cc1	n	28	n	n	n	n	x	x	n	n	n
COc1ccc2c(c1OC)C(=O)O[C@H]2[C@@H]1c2cc3c(cc2CCN1C)OCO3	n	n	n	n	n	n	x	x	x	x	x
CN1CCC(O)(c2ccccc2)C(C(=O)c2ccccc2)C1 (stereo unspecified)	n	n	n	n	n	n	x	x	x	x	x
Cc1ccc(/C=C2/C(=O)NC(=O)N(CCc3ccc(F)cc3)C2=O)o1	n	n	n	n	n	n	x	x	x	x	x
COc1ccc(CC2c3cc(OC)c(OC)cc3CCN2C)cc1O (stereo unspecified)	n	n	n	n	n	n	x	x	x	x	x
COc1ccccc1/C=C1\C(=O)NC(=S)N(c2ccccc2)C1=O	n	n	n	n	n	n	x	x	x	x	x
COC(=O)C(O)(c1c(C)[nH]n(-c2ccccc2)c1=O)C(F)(F)F (stereo unspecified)	n	26	n	n	n	n	x	x	n	n	n
Cc1cc(/C=C2\C(=O)NC(=O)N(c3cccc(Br)c3)C2=O)c(C)n1C	n	n	n	n	n	n	x	x	x	x	x
C[C@@H]1COc2cccc(N3CCN(C)CC3)c2S(=O)(=O)N1	n	n	x	n	n	n	x	x	x	x	x
O=C(O)C1CN2CCC1CC2 (stereo unspecified)	n	n	n	n	n	14	n	n	x	x	x
CN1CCC(O)(c2ccccc2)C2CCCC21 (stereo unspecified)	n	37	n	n	n	n	x	x	n	n	n
COc1cc2c(cc1OC)-c1c(OC)c(OC)cc3c1C(C2)N(C)CC3 (stereo unspecified)	n	20	n	34	n	n	x	x	n	n	n
CN(C)c1ccc(/C=C2/C(=O)NC(=O)N(Cc3ccco3)C2=O)cc1	n	66	n	68	n	15	25	n	n	n	14
COc1ccccc1-n1c(Cc2ccccc2)nc2ccccc2c1=O	n	n	n	n	n	n	x	x	x	x	x
CC1CCCC(NC(=O)COC(=O)c2cn(C)c3ccccc23)C1C (stereo unspecified)	n	n	n	n	n	n	x	x	x	x	x
O=C(COc1ccc(Cl)cc1)NCCc1cnc[nH]1	n	n	n	n	n	52	n	n	x	x	x
CC(C)N1C(=O)/C(=C/C=C/c2ccco2)C(=O)N(Cc2ccco2)C1=O	n	69	n	50	n	19	n	n	n	n	51
Cc1cccc(-n2c(C)nc3ccc(Cl)cc3c2=O)c1	n	n	n	n	n	n	x	x	x	x	x
CCN(CC)c1ccc(/C=C2/C(=O)NC(=O)N(Cc3ccco3)C2=O)cc1	n	71	n	72	n	18	29	14	n	n	30
SMILES	Neddyl block	LEDGF integ inh	Rin1 Abl inh	UHRF1 MBD2 ctr	KLK7 zymogen act	MBD2 inh	UHRF1 ctr MBD2	MBD2 DBD conf	IN multimer up	TR-FRET interf	LEDGF integ conf
CCc1c(-c2ccccc2)nc2ccccc2c1C(=O)N1CCC2(CC1)OCCO2	n	n	n	n	n	n	x	x	x	x	x
COc1cc2c(cc1OC)-c1c3c(cc4c1[C@@H](C2)N(C)CC4)OCO3	n	16	n	50	n	46	30	20	n	n	n
CC[n+]1c(-c2ccccc2)c2cc(N)ccc2c2ccc(N)cc21	n	42	n	72	n	70	77	80	n	n	70
COC(=O)C(O)(c1c[nH]c2ccccc12)C(F)(F)F (stereo unspecified)	n	n	n	n	n	n	x	x	x	x	x
CN(C)c1ccc(/C=C2\C(=O)NC(=O)N(CCc3ccc(F)cc3)C2=O)cc1	n	n	n	n	n	n	x	x	x	x	x
Cc1cc(C)cc(N2C(=O)NC(=O)/C(=C\c3cccn3-c3ccccc3)C2=O)c1	n	n	n	n	n	n	x	x	x	x	x
C#CCCC[C@@H]1OC(=O)CNC(=O)C([C@@H](C)CC)NC(=O)[C@@H]2CCCN2C(=O)C([C@@H](C)CC)OC(=O)[C@H](Cc2ccccc2)N(C)C(=O)[C@H](C(C)C)NC(=O)C1(C)C (stereo partly specified)	n	n	n	43	n	15	n	n	x	x	x
O=C1NC(=S)NC(=O)C1=Cc1cccn1-c1ccc(O)cc1	n	33	n	32	n	14	41	24	10	n	73
CCN(CC)c1ccc(N=Cc2c(O)[nH]c(=O)[nH]c2=O)cc1	n	26	n	n	n	n	x	x	12	n	n
COC(=O)C1=C(c2cc3ccccc3s2)C[C@@H]2CC[C@H]1N2C(=O)NCCNC(C)=O	n	n	n	n	n	n	x	x	x	x	x
Cc1cc(/C=C2\C(=O)NC(=O)N(c3ccc(Cl)cc3)C2=O)c(C)n1-c1cccc(C(=O)O)c1	n	n	n	n	n	n	x	x	x	x	x
Cc1cc(/C=C2\C(=O)NC(=O)N(c3ccc(Br)cc3)C2=O)c(C)n1-c1cc(C(=O)O)cc(C(=O)O)c1	n	44	n	44	n	n	x	x	n	n	31
CCOc1ccccc1-n1c(O)c(C=Nc2ccc(N(CC)CC)cc2)c(=O)[nH]c1=O	n	14	n	n	n	n	x	x	n	n	n

Screens deposited in PubChem by several laboratories.
